Experimental data from the supplement of paper PMC12067926.

Assays:
Assay in all cases: relative growth (AUC of 72 h growth curve relative to DMSO control, dAUC) (ratio); higher = more growth (less inhibition), active = hit call of the paper
Conditions in all cases: 20 µM;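 active = growth AUC significantly below the DMSO wells by Dunnett test; inactive = the rest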
[1] = system: Prolinoborus 1 (Prolinoborus fasciculus)
Procedure, shortened: (§1)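 Whole sediment communities and bacterial isolates from Icelandic stream sediments and Silwood Park soil were brought to carrying capacity in Luria–Bertani medium. They were then diluted 1:100 into 96-well plates with each chemical at 20 µM in 1% DMSO, and A600 was recorded every hour for 72 h. The area under each growth curve, integrated by spline, was averaged across three biological replicates. This figure, divided by the mean of the DMSO controls, gives relative growth (dAUC).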

[2] = system: Pseudomonas 1 (Pseudomonas baetica)
Procedure, shortened: as §1

[3] = system: Pseudomonas 2 (Pseudomonas vancouverensis)
Procedure, shortened: as §1

[4] = system: Pseudomonas 3 (Pseudomonas mandelii)
Procedure, shortened: as §1

[5] = system: Pseudomonas 4 (Pseudomonas peli)
Procedure, shortened: as §1

[6] = system: Pseudomonas 5 (Pseudomonas baetica)
Procedure, shortened: as §1

[7] = system: Pseudomonas 6 (Pseudomonas sp.)
Procedure, shortened: as §1

[8] = system: Rhizobium 1 (Rhizobium herbae)
Procedure, shortened: as §1

[9] = system: Serratia 1 (Serratia sp. 2015-2462-01)
Procedure, shortened: as §1

[10] = system: Sphingomonas 2 (Sphingomonas sp.)
Procedure, shortened: as §1

SMILES | relative growth [1] | relative growth [2] | relative growth [3] | relative growth [4] | relative growth [5] | relative growth [6] | relative growth [7] | relative growth [8] | relative growth [9] | relative growth [10]
COCc1cnc(C2=NC(C)(C(C)C)C(=O)N2)c(C(=O)O)c1 (stereo not given) | 1.08 (inactive) | 0.958 (inactive) | 0.98 (inactive) | 0.992 (inactive) | 0.974 (inactive) | 0.972 (inactive) | 1.01 (inactive) | 0.972 (inactive) | 1.03 (inactive) | 0.982 (inactive)
O=C1C2CC=CCC2C(=O)N1SC(Cl)(Cl)Cl (stereo not given) | 0.598 (active) | 0.601 (active) | 0.983 (inactive) | 0.941 (inactive) | 0.796 (active) | 0.954 (inactive) | 0.879 (inactive) | 0.519 (active) | 0.813 (active) | 0.398 (active)
CCCC1COC(Cn2cncn2)(c2ccc(Cl)cc2Cl)O1 (stereo not given) | 0.954 (inactive) | 1.08 (inactive) | 0.967 (inactive) | 1 (inactive) | 0.914 (inactive) | 0.987 (inactive) | 1.02 (inactive) | 0.931 (inactive) | 0.944 (inactive) | 1.11 (inactive)
CCCCC(C#N)(Cn1cncn1)c1ccc(Cl)cc1 (stereo not given) | 0.947 (inactive) | 0.939 (inactive) | 0.943 (inactive) | 0.993 (inactive) | 0.927 (inactive) | 0.963 (inactive) | 0.907 (inactive) | 0.958 (inactive) | 0.973 (inactive) | 0.96 (inactive)
Cc1c(COC(=O)[C@@H]2[C@H](/C=C(\Cl)C(F)(F)F)C2(C)C)cccc1-c1ccccc1 (racemic) | 0.977 (inactive) | 0.975 (inactive) | 0.983 (inactive) | 0.977 (inactive) | 0.995 (inactive) | 1.01 (inactive) | 0.949 (inactive) | 0.893 (inactive) | 1.01 (inactive) | 1.07 (inactive)
COP(=O)(NC(C)=O)SC (stereo not given) | 1.03 (inactive) | 1.07 (inactive) | 1.02 (inactive) | 1.08 (inactive) | 1.02 (inactive) | 1.02 (inactive) | 1.14 (inactive) | 0.999 (inactive) | 0.992 (inactive) | 0.94 (inactive)
Fc1ccc([C@]2(Cn3cncn3)O[C@H]2c2ccccc2Cl)cc1 (racemic) | 0.982 (inactive) | 0.942 (inactive) | 0.973 (inactive) | 1.04 (inactive) | 0.967 (inactive) | 0.992 (inactive) | 1.07 (inactive) | 1.08 (inactive) | 0.972 (inactive) | 1.01 (inactive)
O=C(NC(=O)c1c(F)cccc1F)Nc1ccc(Cl)cc1 | 0.965 (inactive) | 1.06 (inactive) | 1.01 (inactive) | 1.04 (inactive) | 1.02 (inactive) | 1.01 (inactive) | 1.05 (inactive) | 1.06 (inactive) | 0.988 (inactive) | 1.02 (inactive)
C[N+](C)(C)CCCl | 0.959 (inactive) | 1.07 (inactive) | 1.03 (inactive) | 1.01 (inactive) | 1.04 (inactive) | 1.02 (inactive) | 1.07 (inactive) | 0.998 (inactive) | 0.962 (inactive) | 1.02 (inactive)
Fc1ccc(Oc2ccnc3cc(Cl)cc(Cl)c23)cc1 | 1.03 (inactive) | 1.07 (inactive) | 1.02 (inactive) | 1.06 (inactive) | 1.07 (inactive) | 1.01 (inactive) | 1.06 (inactive) | 0.992 (inactive) | 1.01 (inactive) | 0.975 (inactive)
N#Cc1nn(-c2c(Cl)cc(C(F)(F)F)cc2Cl)c(N)c1[S+]([O-])C(F)(F)F (stereo not given) | 0.897 (inactive) | 0.913 (inactive) | 0.948 (inactive) | 0.94 (inactive) | 0.987 (inactive) | 1.01 (inactive) | 0.962 (inactive) | 0.971 (inactive) | 0.96 (inactive) | 0.983 (inactive)
CNC(=O)Oc1cccc(/N=C/N(C)C)c1 | 0.966 (inactive) | 1.04 (inactive) | 0.989 (inactive) | 1.1 (inactive) | 0.942 (inactive) | 1.07 (inactive) | 1.17 (inactive) | 0.99 (inactive) | 0.97 (inactive) | 1.05 (inactive)
CC(C)(C)c1ccc(CSc2cnn(C(C)(C)C)c(=O)c2Cl)cc1 | 0.998 (inactive) | 1 (inactive) | 1.01 (inactive) | 1.02 (inactive) | 1.02 (inactive) | 1.01 (inactive) | 1.13 (inactive) | 1.04 (inactive) | 1.06 (inactive) | 0.802 (inactive)
N#Cc1sc2c(=O)c3ccccc3c(=O)c=2sc1C#N | 1.03 (inactive) | 0.913 (inactive) | 0.929 (inactive) | 0.887 (active) | 1.07 (inactive) | 0.962 (inactive) | 0.885 (inactive) | 1 (inactive) | 0.862 (inactive) | 1.01 (inactive)
CCOCN(C(=O)CCl)c1c(C)cccc1CC | 1.2 | 1.1 (inactive) | 0.978 (inactive) | 1.02 (inactive) | 0.966 (inactive) | 0.988 (inactive) | 1.03 (inactive) | 0.909 (inactive) | 0.95 (inactive) | 1.17 (inactive)
Cc1cc(C(C#N)c2ccc(Cl)cc2)c(Cl)cc1NC(=O)c1cc(I)cc(I)c1O (stereo not given) | 0.673 (active) | 0.846 (inactive) | 0.757 (active) | 0.822 (active) | 0.883 (inactive) | 0.844 (active) | 0.857 (inactive) | 0.478 (inactive) | 0.825 (active) | 0.0325 (active)
CC(C)CC(C)c1sccc1NC(=O)c1cn(C)nc1C(F)(F)F (stereo not given) | 0.895 (inactive) | 1.11 (inactive) | 0.985 (inactive) | 1.05 (inactive) | 1 (inactive) | 1 (inactive) | 1.05 (inactive) | 0.331 (active) | 0.974 (inactive) | 0.888 (inactive)
O=C(Nc1ccccc1-c1ccc(Cl)cc1)c1cccnc1Cl | 0.978 (inactive) | 0.948 (inactive) | 0.972 (inactive) | 1 (inactive) | 0.986 (inactive) | 0.998 (inactive) | 0.959 (inactive) | 0.665 (inactive) | 0.971 (inactive) | 0.958 (inactive)
O=C1C2(Cl)C3(Cl)C4(Cl)C(Cl)(Cl)C5(Cl)C3(Cl)C1(Cl)C5(Cl)C24Cl (stereo not given) | 0.943 (inactive) | 1.01 (inactive) | 0.962 (inactive) | 0.955 (inactive) | 0.934 (inactive) | 1.07 (inactive) | 1.14 (inactive) | 0.292 (active) | 0.909 (inactive) | 0.382 (active)
O=C(Nc1ccc(F)cc1F)c1cccnc1Oc1cccc(C(F)(F)F)c1 | 1.03 (inactive) | 1.09 (inactive) | 1.01 (inactive) | 1.05 (inactive) | 1.01 (inactive) | 1.06 (inactive) | 1.13 (inactive) | 0.66 (inactive) | 1.02 (inactive) | 1.16 (inactive)
COC(=O)c1ccccc1S(=O)(=O)NC(=O)Nc1nc(C)nc(OC)n1 | 1.03 (inactive) | 0.998 (inactive) | 1.01 (inactive) | 0.983 (inactive) | 1.08 (inactive) | 0.984 (inactive) | 0.905 (inactive) | 1.15 (inactive) | 1.11 (inactive) | 1.03 (inactive)
Cc1nc(N(C)C)nc(OC(=O)N(C)C)c1C | 0.948 (inactive) | 1 (inactive) | 0.96 (inactive) | 0.978 (inactive) | 0.949 (inactive) | 0.991 (inactive) | 1.02 (inactive) | 1.22 (inactive) | 0.992 (inactive) | 0.968 (inactive)
O=[N+]([O-])/N=C1\NCCN1Cc1ccc(Cl)nc1 | 0.987 (inactive) | 0.857 (inactive) | 0.973 (inactive) | 1.04 (inactive) | 1.01 (inactive) | 0.978 (inactive) | 0.932 (inactive) | 0.991 (inactive) | 0.968 (inactive) | 0.979 (inactive)
CNC(=O)c1cc(Cl)cc(C)c1NC(=O)c1cc(Br)nn1-c1ncccc1Cl | 0.997 (inactive) | 0.975 (inactive) | 0.996 (inactive) | 0.958 (inactive) | 1.01 (inactive) | 0.958 (inactive) | 0.922 (inactive) | 0.944 (inactive) | 1.04 (inactive) | 1.06 (inactive)
CC(Oc1ccc(Oc2nc3ccc(Cl)cc3o2)cc1)C(=O)O (stereo not given) | 0.978 (inactive) | 0.948 (inactive) | 1 (inactive) | 0.97 (inactive) | 1.01 (inactive) | 0.962 (inactive) | 0.916 (inactive) | 1.07 (inactive) | 1.04 (inactive) | 1.12 (inactive)
CCNc1nc(Cl)nc(NC(C)C)n1 | 0.944 (inactive) | 0.917 (inactive) | 0.95 (inactive) | 0.996 (inactive) | 0.956 (inactive) | 1.01 (inactive) | 0.945 (inactive) | 0.995 (inactive) | 0.928 (inactive) | 1.02 (inactive)
COC(=O)N(C(=O)N1CO[C@@]2(C(=O)OC)Cc3cc(Cl)ccc3C2=N1)c1ccc(OC(F)(F)F)cc1 | 1 (inactive) | 1.02 (inactive) | 0.991 (inactive) | 1.04 (inactive) | 1.01 (inactive) | 0.965 (inactive) | 0.966 (inactive) | 1 (inactive) | 0.967 (inactive) | 0.861 (inactive)
CCc1cc(C)cc(CC)c1-c1c(OC(=O)C(C)(C)C)n2n(c1=O)CCOCC2 | 0.926 (inactive) | 1.1 (inactive) | 0.992 (inactive) | 1.01 (inactive) | 0.953 (inactive) | 0.951 (inactive) | 1.02 (inactive) | 0.907 (inactive) | 0.972 (inactive) | 1.06 (inactive)
COCC(C)N(C(=O)CCl)c1c(C)csc1C (stereo not given) | 0.925 (inactive) | 1.04 (inactive) | 0.974 (inactive) | 1 (inactive) | 0.962 (inactive) | 1.07 (inactive) | 1.15 (inactive) | 1.04 (inactive) | 0.939 (inactive) | 1.01 (inactive)
